In all, about 5,500 compounds went through this assay and about 2,000 (36%) were called active. About 18% were inconclusive and are not listed. Rule as the data show it: active = normalized growth mostly below about 0.91 (no sharp cut-off); inconclusive = no clear call, values can overlap the other calls; inactive = mostly above about 0.92. Some of the results follow.
Assay: chemical genetic growth profiling, strain panel (AID 1159580);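 also: tested at 20 µM; growth read once vehicle control cultures reached saturation at 30 °C; 1 = growth at the plate median or of vehicle wells; lower values mean less growth of the strain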
Settings: S. cerevisiae deletion strains, growth OD

Measured: normalized growth

CC(C)c1ccc(-c2cc(=O)c3ccccc3o2)cc1
inactive: locus YAR019C, strain CDC15, hits give low values 0.937 | locus YBL105C, strain PKC1, hits give low values 0.935 | locus YBR135W, strain CKS1, hits give low values 0.932 | locus YBR136W, strain MEC1, hits give low values 0.941 | locus YBR160W, strain CDC28, hits give low values 0.941 | locus YDL017W, strain CDC7, hits give low values 0.932 | locus YDL028C, strain MPS1, hits give low values 0.933 | locus YDL101C, strain DUN1, hits give low values 0.945 | locus YDL108W, strain KIN28, hits give low values 0.934 | locus YDL132W, strain cdc53, hits give low values 0.948 | locus YDL214C, strain PRR2, hits give low values 0.814 | locus YDR052C, strain DBF4, hits give low values 0.944 | locus YDR054C, strain cdc34, hits give low values 0.917 | locus YDR226W, strain ADK1, hits give low values 0.931 | locus YDR477W, strain SNF1, hits give low values 0.791 | locus YER123W, strain YCK3, hits give low values 0.721 | locus YER133W, strain GLC7, hits give low values 0.762 | locus YFL009W, strain cdc4, hits give low values 0.921 | locus YFL029C, strain CAK1, hits give low values 0.932 | locus YFR003C, strain YPI1, hits give low values 0.928 | locus YFR019W, strain FAB1, hits give low values 0.864 | locus YFR028C, strain CDC14, hits give low values 0.915 | locus YGR040W, strain KSS1, hits give low values 0.728 | locus YGR052W, strain FMP48, hits give low values 0.759 | locus YGR092W, strain DBF2, hits give low values 0.569 | locus YHR079C, strain IRE1, hits give low values 0.849 | locus YHR082C, strain KSP1, hits give low values 0.875 | locus YHR205W, strain SCH9, hits give low values 0.82 | locus YIL147C, strain SLN1, hits give low values 0.932 | locus YJL095W, strain BCK1, hits give low values 0.82 | locus YJL128C, strain PBS2, hits give low values 0.86 | locus YJL157C, strain FAR1, hits give low values 0.832 | locus YJR016C, strain ILV3, hits give low values 0.922 | locus YJR066W, strain TOR1 (second series), hits give low values 0.633 | locus YJR066W, strain TOR1, hits give low values 0.863 | locus YKL067W, strain YNK1, hits give low values 0.812 | locus YKL101W, strain HSL1, hits give low values 0.725 | locus YKL193C, strain SDS22, hits give low values 0.928 | locus YKL203C, strain TOR2, hits give low values 0.836 | locus YLR133W, strain CKI1, hits give low values 0.855 | locus YLR403W, strain SFP1, hits give low values 0.858 | locus YML070W, strain DAK1, hits give low values 0.698 | locus YMR001C, strain CDC5, hits give low values 0.921 | locus YMR205C, strain PFK2 (second series), hits give low values 0.846 | locus YMR277W, strain FCP1, hits give low values 0.917 | locus YNL006W, strain LST8, hits give low values 0.932 | locus YNL020C, strain ARK1, hits give low values 0.833 | locus YNL161W, strain CBK1, hits give low values 0.934 | locus YNL183C, strain NPR1, hits give low values 0.861 | locus YNL207W, strain RIO2, hits give low values 0.924 | locus YNL222W, strain SSU72, hits give low values 0.934 | locus YNL307C, strain MCK1 (second series), hits give low values 0.809 | locus YOL078W, strain AVO1, hits give low values 0.928 | locus YOL136C, strain PFK27, hits give low values 0.792 | locus YOR061W, strain CKA2, hits give low values 0.822 | locus YOR119C, strain RIO1, hits give low values 0.778 | locus YOR231W, strain MKK1, hits give low values 0.799 | locus YOR329C, strain SCD5, hits give low values 0.939 | locus YPL031C, strain PHO85, hits give low values 0.781 | locus YPL153C, strain RAD53, hits give low values 0.716 | locus YPL204W, strain HRR25, hits give low values 0.724 | locus YPL209C, strain IPL1, hits give low values 0.937 | locus YPR025C, strain CCL1, hits give low values 0.937 | locus YPR106W, strain ISR1, hits give low values 0.926 | locus YPR111W, strain DBF20, hits give low values 0.918 | strain NNK1, hits give low values 0.921 | strain TSCII, hits give low values 0.929
active: locus YHR030C, strain SLT2, hits give low values 0.631 | locus YKL048C, strain ELM1, hits give low values 0.797 | locus YLR113W, strain HOG1, hits give low values 0.596 | locus YPL256C, strain CLN2, hits give low values 0.714
